# Data as given in PubChem BioAssay (NCATS).
# Inconclusive results are not listed. Entries that show only a call come without a potency. Activity calls are given as the source filed them. Unless noted, calls follow the shape of the dose curve; as a rule, active = well fitted curve in the direction sought with a large enough effect; inconclusive = small, poorly fitted or top-dose-only effect, or another doubt; inactive = no such curve, though single readings can be large; an effect the other way counts as inactive or inconclusive.
# Assays:
# [1] = molecular target: Voltage-gated inwardly rectifying potassium channel KCNH2 (Homo sapiens) (UniProt Q12809); test: qHTS Assay for Small Molecule Inhibitors of the Human hERG Channel Activity (AID 588834);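 also: lower thallium flux fluorescence means stronger hERG block; nearly all actives have a fitted effect of over 50% in size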; also: potency is read from the fitted curve at half-maximal effect
# Summary of the method: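 Homogeneous FluxOR thallium flux assay using hERG-expressing U2OS cells (BacMam). Compound treatment about 10 minutes preceded stimulation; reduced fluorescence taken as channel block.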
# [2] = molecular target: Glutaminase kidney isoform, mitochondrial (Homo sapiens) (UniProt O94925); test: qHTS for Inhibitors of Glutaminase (GLS): LOPAC Validation (AID 624146); also: nearly all actives have a fitted effect of over 60% in size; also: potency is read from the fitted curve at half-maximal effect
# Summary of the method: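 Glutamate formation by hKGA was monitored fluorometrically using coupled glutamate oxidase, HRP and Amplex Red. Substrate was added as 1 mM L-glutamine solution; incubation was 30 min at RT after an initial read.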
# [3] = qHTS of Trypanosoma Brucei Inhibitors: LOPAC Validation (AID 624147)
# Summary of the method: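 Luminescent Kinase-Glo Plus end-point after 45 min room-temperature reaction of T. brucei pyruvate kinase started with 130 uM ADP (final). Buffer TEA 50 mM pH 7.2 with KCl, MgCl2, BSA, Tween-20; titration-based qHTS with fitted concentration-effect curves.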
# [4] = qHTS of Nrf2 Activators: LOPAC Validation (AID 624149); also: potency is read from the fitted curve at half-maximal effect
# Summary of the method: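 Following overnight seeding in 5% FBS OPTI-MEM, AREc32_Fluc cells receive compounds for a 24 hr incubation at 37 deg C with 5% CO2. Steady-Glo is added, and after 30 min at RT luminescence is recorded.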
# [5] = molecular target: Glucagon-like peptide 1 receptor (Homo sapiens) (UniProt P43220); test: qHTS of GLP-1 Receptor Agonists: LOPAC Validation (AID 624148);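 also: higher luminescence signal means agonism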
# Summary of the method: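 HEK293 cells stably co-expressing GLP-1R and a cAMP-responsive luciferase reporter, plated 12 hours before compound, then incubated 4-6 hr at 37 deg C. Luminescence read 12 min after detection reagent.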
# [6] = molecular target: Luciferin 4-monooxygenase (Photinus pyralis) (UniProt P08659); test: Biochemical firefly luciferase enzyme assay for NPC (AID 624030); also: nearly all actives have a fitted effect of over 70% in size; also: potency is read from the fitted curve at half-maximal effect
# Summary of the method: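 Purified P. pyralis luciferase at 10 nM in 50 mM Tris Acetate (final), luminescence read within 5 minutes of enzyme addition to compounds. Activity normalised to PTC124 versus DMSO; concentration-response curves classed by r2, magnitude and activity.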
# [7] = S16 Schwann cell viability assay (CellTiter-Glo assay) (AID 624031);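 also: cellular ATP luminescence as a viability measure; series mostly up to about 58 µM; nearly all actives have a fitted effect of over 70% in size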
# Summary of the method: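 Native S16 rat Schwann cells, 500-750 cells/well in DMEM with 10% FBS, dosed with compound after overnight culture and incubated 24h at 37 degree Celsius/5% CO2. Viability by CellTiter-Glo luminescence; % activity normalized to no-cell wells and DMSO-treated cells.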
# [8] = S16 Schwann cell PMP22 intronic element firefly luciferase assay (AID 624032); also: nearly all actives have a fitted effect of over 30% in size; also: potency is read from the fitted curve at half-maximal effect
# Summary of the method: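 Rat S16 Schwann cells stably carrying firefly luciferase driven by a PMP22 intronic element, in 10% FBS, treated 24 h at 37 C. ONE-Glo luminescence normalized to PTC124 control and DMSO (0%); curves classed by r2, magnitude and activity.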
# [9] = S16 Schwann cell PMP22 intronic element beta-lactamase assay (AID 624044; calls by dose curve; also: nearly all actives have a fitted effect of over 15% in size)
# Summary of the method: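 Beta-lactamase reporter under a PMP22 intronic regulatory element in stable S16 rat Schwann cells; 24 h compound exposure. 460 nm blue signal normalized between DMSO (0%) and potassium clavulanate, with 535 nm FRET tracking viability; curves classed by r2 and response.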
# Chain of Luciferin 4-monooxygenase (Photinus pyralis) (P08659 whole entry, looked up): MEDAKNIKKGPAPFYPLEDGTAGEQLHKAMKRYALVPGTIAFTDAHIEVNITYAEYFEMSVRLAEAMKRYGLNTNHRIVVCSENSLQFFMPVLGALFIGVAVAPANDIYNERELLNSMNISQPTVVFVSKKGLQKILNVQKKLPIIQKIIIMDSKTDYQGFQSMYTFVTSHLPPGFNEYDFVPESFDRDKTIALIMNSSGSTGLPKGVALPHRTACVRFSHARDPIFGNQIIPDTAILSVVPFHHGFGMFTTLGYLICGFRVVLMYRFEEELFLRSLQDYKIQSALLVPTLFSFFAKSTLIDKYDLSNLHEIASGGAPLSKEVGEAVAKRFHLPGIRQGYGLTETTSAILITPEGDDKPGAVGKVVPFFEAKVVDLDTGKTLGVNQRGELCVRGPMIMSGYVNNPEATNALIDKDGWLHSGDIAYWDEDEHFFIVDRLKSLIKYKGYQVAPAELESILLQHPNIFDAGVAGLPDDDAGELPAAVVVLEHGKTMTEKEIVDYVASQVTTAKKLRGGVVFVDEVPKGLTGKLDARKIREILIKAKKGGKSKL
# Chain of Glucagon-like peptide 1 receptor (Homo sapiens) (P43220 whole entry, looked up): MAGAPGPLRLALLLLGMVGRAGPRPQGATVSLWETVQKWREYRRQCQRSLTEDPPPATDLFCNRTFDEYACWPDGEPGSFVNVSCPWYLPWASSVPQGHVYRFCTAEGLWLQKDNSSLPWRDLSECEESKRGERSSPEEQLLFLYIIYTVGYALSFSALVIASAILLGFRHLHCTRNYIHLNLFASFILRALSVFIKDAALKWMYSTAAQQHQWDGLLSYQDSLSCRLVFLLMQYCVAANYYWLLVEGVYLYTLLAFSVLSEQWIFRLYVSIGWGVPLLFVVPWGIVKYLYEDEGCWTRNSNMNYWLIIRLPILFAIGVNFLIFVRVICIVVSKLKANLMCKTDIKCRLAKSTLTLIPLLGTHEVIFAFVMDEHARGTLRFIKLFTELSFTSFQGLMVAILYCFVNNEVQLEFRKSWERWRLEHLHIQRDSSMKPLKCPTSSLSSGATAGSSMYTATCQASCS
# Chain of Voltage-gated inwardly rectifying potassium channel KCNH2 (Homo sapiens) (Q12809 whole entry, looked up): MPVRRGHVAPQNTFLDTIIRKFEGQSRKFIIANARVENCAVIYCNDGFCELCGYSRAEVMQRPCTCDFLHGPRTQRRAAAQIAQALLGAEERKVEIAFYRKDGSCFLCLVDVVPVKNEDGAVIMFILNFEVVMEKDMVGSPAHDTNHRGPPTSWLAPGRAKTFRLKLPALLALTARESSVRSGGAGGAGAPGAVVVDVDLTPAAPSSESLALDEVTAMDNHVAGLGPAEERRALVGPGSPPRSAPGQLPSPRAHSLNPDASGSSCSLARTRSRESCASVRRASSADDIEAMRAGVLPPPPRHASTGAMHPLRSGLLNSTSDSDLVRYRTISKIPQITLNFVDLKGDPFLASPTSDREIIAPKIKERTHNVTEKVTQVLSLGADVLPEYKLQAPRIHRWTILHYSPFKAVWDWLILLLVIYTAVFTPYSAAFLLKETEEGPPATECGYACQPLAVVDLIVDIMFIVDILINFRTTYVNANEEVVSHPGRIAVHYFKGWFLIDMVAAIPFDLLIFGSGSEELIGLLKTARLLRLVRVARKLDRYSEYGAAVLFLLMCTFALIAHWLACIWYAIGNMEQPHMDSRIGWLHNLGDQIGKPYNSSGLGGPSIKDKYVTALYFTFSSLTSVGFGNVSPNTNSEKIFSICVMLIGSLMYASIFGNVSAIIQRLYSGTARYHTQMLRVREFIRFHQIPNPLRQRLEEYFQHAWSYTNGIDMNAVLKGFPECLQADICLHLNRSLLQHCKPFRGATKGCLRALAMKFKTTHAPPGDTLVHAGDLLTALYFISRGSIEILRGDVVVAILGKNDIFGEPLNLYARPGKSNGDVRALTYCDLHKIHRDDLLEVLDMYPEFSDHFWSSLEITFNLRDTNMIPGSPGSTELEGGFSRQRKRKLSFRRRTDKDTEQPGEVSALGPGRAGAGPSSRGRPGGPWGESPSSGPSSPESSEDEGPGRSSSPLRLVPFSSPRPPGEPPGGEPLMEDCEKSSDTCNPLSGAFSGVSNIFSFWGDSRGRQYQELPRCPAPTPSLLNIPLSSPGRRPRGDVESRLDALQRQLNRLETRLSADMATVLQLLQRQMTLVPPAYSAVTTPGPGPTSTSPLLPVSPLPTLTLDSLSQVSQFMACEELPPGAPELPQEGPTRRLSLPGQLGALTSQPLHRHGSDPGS
# Chain of Glutaminase kidney isoform, mitochondrial (Homo sapiens) (O94925 whole entry, looked up, canonical isoform): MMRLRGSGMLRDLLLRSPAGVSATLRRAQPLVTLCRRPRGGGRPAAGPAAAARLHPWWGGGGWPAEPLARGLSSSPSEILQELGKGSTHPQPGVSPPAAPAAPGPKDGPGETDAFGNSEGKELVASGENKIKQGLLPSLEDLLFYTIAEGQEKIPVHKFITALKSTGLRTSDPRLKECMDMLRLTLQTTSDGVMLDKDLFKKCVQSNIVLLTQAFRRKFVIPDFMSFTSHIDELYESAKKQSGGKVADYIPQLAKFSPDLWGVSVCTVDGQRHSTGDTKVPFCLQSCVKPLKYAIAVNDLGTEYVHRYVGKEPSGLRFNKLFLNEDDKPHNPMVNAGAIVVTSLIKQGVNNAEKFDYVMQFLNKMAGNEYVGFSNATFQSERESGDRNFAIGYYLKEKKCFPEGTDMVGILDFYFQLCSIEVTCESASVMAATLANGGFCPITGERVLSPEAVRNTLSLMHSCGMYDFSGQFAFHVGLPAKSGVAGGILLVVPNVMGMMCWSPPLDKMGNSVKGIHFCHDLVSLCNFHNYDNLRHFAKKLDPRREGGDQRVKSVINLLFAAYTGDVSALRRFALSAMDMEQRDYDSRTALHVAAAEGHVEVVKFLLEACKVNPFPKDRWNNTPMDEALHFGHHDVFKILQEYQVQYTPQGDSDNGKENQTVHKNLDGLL
smiles,measurement,setting,value
CCCN(CCC)C1CCc2cccc(O)c2C1 (centres undefined),Potency,[1],inactive
same,Potency,[2],inactive
same,Potency,[3],inactive
same,Potency,[4],inactive
CN(N=O)c1ccc(O)c(O)c1,Potency,[1],inactive
same,Potency,[2],inactive
same,outcome,[5],inactive
same,Potency,[4],inactive
Clc1ccc(N2CC3CCC(C2)N3)nn1,Potency,[1],inactive
same,Potency,[2],inactive
same,Potency,[3],inactive
same,Potency,[4],inactive
NC(N)=NOCC[C@H](N)C(=O)O,Potency,[1],inactive
same,Potency,[3],inactive
same,Potency,[4],inactive
CNC(=O)OCC[N+](C)(C)C,Potency,[6],inactive
same,Potency,[7],inactive
same,Potency,[8],inactive
same,Potency,[9],inactive
CCCCCCC(C)(C)c1ccc([C@@H]2C[C@H](O)CC[C@H]2CCCO)c(O)c1,Potency,[1],8.91 µM (active)
same,Potency,[2],inactive
same,Potency,[3],inactive
same,Potency,[4],inactive
CP(=O)(O)C1=CCNCC1,Potency,[1],inactive
same,Potency,[2],inactive
same,Potency,[3],inactive
same,Potency,[4],inactive
Oc1ccc2c3c1O[C@H]1c4[nH]c5ccccc5c4C[C@@]4(O)C(C2)N(CC2CC2)CCC314 (some centres undefined),Potency,[1],0.794 µM (active)
same,Potency,[3],inactive
same,outcome,[5],inactive
same,Potency,[4],inactive
COc1ccc2[nH]cc(CCN)c2c1,Potency,[1],inactive
same,Potency,[3],inactive
same,outcome,[5],inactive
same,Potency,[4],inactive
CC(N)c1cccc(Cl)c1Cl (centres undefined),Potency,[1],inactive
same,Potency,[2],inactive
same,Potency,[3],inactive
same,Potency,[4],inactive
O=S1(=O)N(CCN2CC=C(c3c[nH]c4cc(F)ccc34)CC2)c2cccc3c2N1CCC3,Potency,[1],7.08 µM (active)
same,Potency,[3],inactive
same,outcome,[5],inactive
same,Potency,[4],inactive
CNC(=O)Oc1ccccc1C(=O)Nc1ccccc1,Potency,[6],14.4 µM (active)
same,Potency,[7],inactive
same,Potency,[8],inactive
same,Potency,[9],inactive
CCN(CC)C(=O)/C(Cl)=C(\C)OP(=O)(OC)OC,Potency,[6],inactive
same,Potency,[7],inactive
CCCC(C)C1(CC)C(=O)NC(=O)NC1=O (centres undefined),Potency,[6],inactive
same,Potency,[7],inactive
same,Potency,[8],inactive
C[N+](C)(C)CC#CCN1CCCC1=O,Potency,[1],inactive
same,Potency,[2],inactive
same,Potency,[3],inactive
same,Potency,[4],inactive
Cc1[nH]c2ccc(O)cc2c1CCN,Potency,[1],inactive
same,Potency,[3],inactive
same,outcome,[5],inactive
same,Potency,[4],inactive
CNc1ccc2oc(C[C@H]3O[C@@]4(CC[C@H]3C)O[C@H]([C@H](C)C(=O)c3ccc[nH]3)[C@H](C)C[C@H]4C)nc2c1C(=O)O,Potency,[1],3.16 µM (active)
same,Potency,[2],3.55 µM (active)
same,Potency,[3],inactive
same,Potency,[4],inactive
CC(Cc1ccc(OCC(=O)O)cc1)NCC(O)c1cccc(Cl)c1 (centres undefined),Potency,[1],inactive
same,Potency,[2],inactive
same,Potency,[3],inactive
same,Potency,[4],inactive
Cc1o[nH]c(=O)c1CC(N)C(=O)O (centres undefined),Potency,[1],inactive
same,Potency,[2],inactive
same,Potency,[3],inactive
same,Potency,[4],inactive
C[N+]1(C)CCN(c2ccccc2)CC1,Potency,[1],inactive
same,Potency,[2],inactive
same,Potency,[3],inactive
same,Potency,[4],inactive
CC(=O)c1c(O)c(C)c(O)c(Cc2c(O)c3c(c(C(=O)/C=C/c4ccccc4)c2O)OC(C)(C)C=C3)c1O,Potency,[1],inactive
same,Potency,[3],inactive
same,outcome,[5],inactive
same,Potency,[4],inactive
NC(N)=Nc1ccc2[nH]c3c(c2c1)C[C@@]1(O)[C@H]2Cc4ccc(O)c5c4[C@@]1(CCN2CC1CC1)[C@H]3O5,Potency,[1],inactive
same,Potency,[3],inactive
same,Potency,[4],2.91 µM (active)
COC(=O)N1CCN(C(=O)Cc2ccc(Cl)c(Cl)c2)C(CN2CCCC2)C1 (centres undefined),Potency,[1],11.2 µM (active)
same,Potency,[2],inactive
same,Potency,[3],inactive
same,Potency,[4],inactive
N[C@@]1(C(=O)O)CC[C@@H](C(=O)O)C1,Potency,[1],inactive
same,Potency,[2],inactive
same,Potency,[3],inactive
same,Potency,[4],inactive
CC(=O)O[C@H]1CC[C@H]2[C@@H]3CCC4=CC(=O)CCC4=C3C=C[C@]12C,Potency,[6],inactive
same,Potency,[7],inactive
same,Potency,[8],8.09 µM (active)
same,Potency,[9],inactive
CC(N)[C@H](O)c1ccc(O)c(O)c1 (some centres undefined),Potency,[1],inactive
same,Potency,[2],inactive
same,Potency,[3],inactive
same,Potency,[4],inactive
NC(=O)c1ccc(OCC(O)CN2CC=C(c3ccc(F)cc3)CC2)cc1 (centres undefined),Potency,[1],7.94 µM (active)
same,Potency,[2],inactive
same,Potency,[3],inactive
same,Potency,[4],inactive
O=[N+]([O-])c1ccc2nc(N3CCNCC3)ccc2c1,Potency,[1],inactive
same,Potency,[3],inactive
same,Potency,[4],inactive
Cc1c2ccncc2c(C)c2c1[nH]c1ccccc12,Potency,[1],20 µM (active)
same,Potency,[3],inactive
same,outcome,[5],inactive
same,Potency,[4],inactive
COc1ccc2[nH]c3c(c2c1)CCNC3,Potency,[1],inactive
same,Potency,[3],inactive
same,outcome,[5],inactive
same,Potency,[4],inactive
CCCC(=O)OC(C(Cl)(Cl)Cl)P(=O)(OC)OC (centres undefined),Potency,[7],inactive
same,Potency,[8],inactive
same,Potency,[9],inactive
C[C@@H]1O[C@H](C[N+](C)(C)C)CS1,Potency,[2],inactive
same,Potency,[3],inactive
same,outcome,[5],inactive
same,Potency,[4],inactive
CC(C)[C@@]1(NC(=O)[C@@H]2C[C@@H]3c4cccc5[nH]cc(c45)C[C@H]3N(C)C2)O[C@@]2(O)[C@@H]3CCCN3C(=O)[C@H](Cc3ccccc3)N2C1=O,Potency,[6],inactive
same,Potency,[3],inactive
same,Potency,[4],inactive
O=S(=O)(O)c1cc(O)ccc1O,Potency,[7],inactive
same,Potency,[8],inactive
same,Potency,[9],inactive
COC1=CC=C2[C@H]3Cc4ccc(OC)c5c4[C@@]2(CCN3C)[C@H]1O5,Potency,[7],inactive
same,Potency,[8],inactive
same,Potency,[9],inactive
COc1ccc2c(c1)c(CCN1CCOCC1)c(C)n2C(=O)c1cccc(Cl)c1Cl,Potency,[2],inactive
same,Potency,[3],inactive
same,outcome,[5],inactive
same,Potency,[4],inactive
